Key:
Experiment in all cases: SPOT peptide array binding signal intensity (averaged, normalized) (arbitrary units (background-subtracted, floor 0; scale differs between SH3 domains)); higher = stronger binding of the SH3 domain to the peptide
[1] = molecular target: SpBzz1-D2
How it was run: (§1)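 The binding signal is the normalized, background-subtracted spot intensity averaged over replicates; its arbitrary units differ between domains. It was obtained by incubating 10 μg/ml GST-fused SH3 domains from four yeast species overnight at 4°C in TBS-based blocking buffer on cellulose membranes with synthetic 15-mer peptides, cysteines replaced by serines, then detecting with anti-GST antibody, HRP anti-mouse secondary and luminol.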

[2] = molecular target: SpCyk3
How it was run: as §1

[3] = molecular target: SpHof1
How it was run: as §1

[4] = molecular target: SpHof1-2
How it was run: as §1

[5] = molecular target: SpHof1-3
How it was run: as §1

[6] = molecular target: SpHse1
How it was run: as §1

[7] = molecular target: SpLsb1
How it was run: as §1

[8] = molecular target: SpLsb4
How it was run: as §1

[9] = molecular target: SpMyo1
How it was run: as §1

[10] = molecular target: SpNbp2
How it was run: as §1

[11] = molecular target: SpPex13
How it was run: as §1

[12] = molecular target: SpRvs167
How it was run: as §1

[13] = molecular target: SpSla1-D1-D2
How it was run: as §1

[14] = molecular target: SpSla1-D3
How it was run: as §1

[15] = molecular target: AgAbp1
How it was run: as §1

[16] = molecular target: AgBbc1
How it was run: as §1

[17] = molecular target: AgBem1-D1
How it was run: as §1

[18] = molecular target: AgBzz1-D1
How it was run: as §1

[19] = molecular target: AgBzz1-D2
How it was run: as §1

[20] = molecular target: AgCyk3
How it was run: as §1

[21] = molecular target: AgFus1
How it was run: as §1

[22] = molecular target: AgHof1
How it was run: as §1

[23] = molecular target: AgHse1
How it was run: as §1

[24] = molecular target: AgLsb1
How it was run: as §1

[25] = molecular target: AgLsb4
How it was run: as §1

[26] = molecular target: AgMyo5
How it was run: as §1

[27] = molecular target: AgNbp2
How it was run: as §1

[28] = molecular target: AgRvs167
How it was run: as §1

[29] = molecular target: AgSho1
How it was run: as §1

[30] = molecular target: AgSla1-D1-D2
How it was run: as §1

[31] = molecular target: AgSla1-D3
How it was run: as §1

[32] = molecular target: CaAbp1-D1
How it was run: as §1

[33] = molecular target: CaAbp1-D2
How it was run: as §1

[34] = molecular target: CaBbc1
How it was run: as §1

[35] = molecular target: CaBem1-D1
How it was run: as §1

[36] = molecular target: CaBzz1-D1
How it was run: as §1

[37] = molecular target: CaBzz1-D2
How it was run: as §1

[38] = molecular target: CaCyk3
How it was run: as §1

[39] = molecular target: CaFus1
How it was run: as §1

[40] = molecular target: CaHof1
How it was run: as §1

[41] = molecular target: CaHse1
How it was run: as §1

[42] = molecular target: CaLsb1
How it was run: as §1

[43] = molecular target: CaLsb4
How it was run: as §1

[44] = molecular target: CaMyo5
How it was run: as §1

[45] = molecular target: CaNbp2
How it was run: as §1

[46] = molecular target: CaRvs167
How it was run: as §1

[47] = molecular target: CaRvs167-3
How it was run: as §1

[48] = molecular target: CaSho1
How it was run: as §1

[49] = molecular target: CaSla1-D1-D2
How it was run: as §1

[50] = molecular target: CaSla1-D3
How it was run: as §1

[51] = molecular target: ScAbp1
How it was run: as §1

[52] = molecular target: ScBbc1
How it was run: as §1

[53] = molecular target: ScBem1-D1
How it was run: as §1

[54] = molecular target: ScBzz1-D1
How it was run: as §1

[55] = molecular target: ScBzz1-D2
How it was run: as §1

[56] = molecular target: ScCyk3
How it was run: as §1

[57] = molecular target: ScFus1
How it was run: as §1

[58] = molecular target: ScHof1
How it was run: as §1

[59] = molecular target: ScHse1
How it was run: as §1

[60] = molecular target: ScLsb1
How it was run: as §1

[61] = molecular target: ScLsb2
How it was run: as §1

[62] = molecular target: ScLsb3
How it was run: as §1

[63] = molecular target: ScLsb4
How it was run: as §1

[64] = molecular target: ScMyo3
How it was run: as §1

[65] = molecular target: ScMyo5
How it was run: as §1

[66] = molecular target: ScNbp2
How it was run: as §1

[67] = molecular target: ScPex13
How it was run: as §1

[68] = molecular target: ScRvs167
How it was run: as §1

[69] = molecular target: ScSho1
How it was run: as §1

[70] = molecular target: ScSla1-D1-D2
How it was run: as §1

[71] = molecular target: ScSla1-D3
How it was run: as §1

[72] = molecular target: SpAbp1-D1
How it was run: as §1

[73] = molecular target: SpBbc1
How it was run: as §1

[74] = molecular target: SpBzz1-D1
How it was run: as §1

B1: unnamed (peptide)
chain: VQQDSLPKLPFRSWG
[1]
  SPOT peptide array binding signal intensity: 1
[2]
  SPOT peptide array binding signal intensity: 15.5
[3]
  SPOT peptide array binding signal intensity: 11.2
[4]
  SPOT peptide array binding signal intensity: 258
[5]
  SPOT peptide array binding signal intensity: 865
[6]
  SPOT peptide array binding signal intensity: 77.5
[7]
  SPOT peptide array binding signal intensity: 3.5
[8]
  SPOT peptide array binding signal intensity: 6040
[9]
  SPOT peptide array binding signal intensity: ≤ 0
[10]
  SPOT peptide array binding signal intensity: 1
[11]
  SPOT peptide array binding signal intensity: 5
[12]
  SPOT peptide array binding signal intensity: 2610
[13]
  SPOT peptide array binding signal intensity: 3.5
[14]
  SPOT peptide array binding signal intensity: ≤ 0

B2: unnamed (peptide)
chain: MAMRPIPPLPTESEY
[15]
  SPOT peptide array binding signal intensity: 9
[16]
  SPOT peptide array binding signal intensity: 8
[17]
  SPOT peptide array binding signal intensity: 155
[18]
  SPOT peptide array binding signal intensity: 7
[19]
  SPOT peptide array binding signal intensity: ≤ 0
[20]
  SPOT peptide array binding signal intensity: 13
[21]
  SPOT peptide array binding signal intensity: 55.5
[22]
  SPOT peptide array binding signal intensity: 87.8
[23]
  SPOT peptide array binding signal intensity: 38
[24]
  SPOT peptide array binding signal intensity: 230
[25]
  SPOT peptide array binding signal intensity: 1930
[26]
  SPOT peptide array binding signal intensity: ≤ 0
[27]
  SPOT peptide array binding signal intensity: 81
[28]
  SPOT peptide array binding signal intensity: 308
[29]
  SPOT peptide array binding signal intensity: 353
[30]
  SPOT peptide array binding signal intensity: 2
[31]
  SPOT peptide array binding signal intensity: ≤ 0
[32]
  SPOT peptide array binding signal intensity: 35
[33]
  SPOT peptide array binding signal intensity: 79
[34]
  SPOT peptide array binding signal intensity: 32
[35]
  SPOT peptide array binding signal intensity: 71
[36]
  SPOT peptide array binding signal intensity: 54
[37]
  SPOT peptide array binding signal intensity: 39
[38]
  SPOT peptide array binding signal intensity: 12
[39]
  SPOT peptide array binding signal intensity: 226
[40]
  SPOT peptide array binding signal intensity: 10
[41]
  SPOT peptide array binding signal intensity: 186
[42]
  SPOT peptide array binding signal intensity: 11
[43]
  SPOT peptide array binding signal intensity: 1410
[44]
  SPOT peptide array binding signal intensity: 35.2

B3: unnamed (peptide)
chain: DHPKGPPPPPPPDEK
[15]
  SPOT peptide array binding signal intensity: 9
[16]
  SPOT peptide array binding signal intensity: 3.75
[17]
  SPOT peptide array binding signal intensity: ≤ 0
[18]
  SPOT peptide array binding signal intensity: 1100
[19]
  SPOT peptide array binding signal intensity: 111
[20]
  SPOT peptide array binding signal intensity: ≤ 0
[21]
  SPOT peptide array binding signal intensity: 6.5
[22]
  SPOT peptide array binding signal intensity: ≤ 0
[23]
  SPOT peptide array binding signal intensity: 33
[24]
  SPOT peptide array binding signal intensity: 1.5
[25]
  SPOT peptide array binding signal intensity: ≤ 0
[26]
  SPOT peptide array binding signal intensity: 1710
[27]
  SPOT peptide array binding signal intensity: 7
[28]
  SPOT peptide array binding signal intensity: 1.17
[29]
  SPOT peptide array binding signal intensity: ≤ 0
[30]
  SPOT peptide array binding signal intensity: 14
[31]
  SPOT peptide array binding signal intensity: 297
[32]
  SPOT peptide array binding signal intensity: 1.5
[33]
  SPOT peptide array binding signal intensity: 1
[34]
  SPOT peptide array binding signal intensity: ≤ 0
[35]
  SPOT peptide array binding signal intensity: ≤ 0
[36]
  SPOT peptide array binding signal intensity: 2890
[37]
  SPOT peptide array binding signal intensity: 2700
[38]
  SPOT peptide array binding signal intensity: ≤ 0
[39]
  SPOT peptide array binding signal intensity: ≤ 0
[40]
  SPOT peptide array binding signal intensity: 2.5
[41]
  SPOT peptide array binding signal intensity: 6
[42]
  SPOT peptide array binding signal intensity: ≤ 0
[43]
  SPOT peptide array binding signal intensity: 20.5
[44]
  SPOT peptide array binding signal intensity: 38.8
[45]
  SPOT peptide array binding signal intensity: ≤ 0
[46]
  SPOT peptide array binding signal intensity: 0.667
[47]
  SPOT peptide array binding signal intensity: ≤ 0
[48]
  SPOT peptide array binding signal intensity: 7.5
[49]
  SPOT peptide array binding signal intensity: 12
[50]
  SPOT peptide array binding signal intensity: 2.75
[51]
  SPOT peptide array binding signal intensity: 4
[52]
  SPOT peptide array binding signal intensity: 3.5
[53]
  SPOT peptide array binding signal intensity: 4
[54]
  SPOT peptide array binding signal intensity: 3400
[55]
  SPOT peptide array binding signal intensity: 45
[56]
  SPOT peptide array binding signal intensity: 1
[57]
  SPOT peptide array binding signal intensity: 8.5
[58]
  SPOT peptide array binding signal intensity: 1
[59]
  SPOT peptide array binding signal intensity: 2
[60]
  SPOT peptide array binding signal intensity: 1
[61]
  SPOT peptide array binding signal intensity: ≤ 0
[62]
  SPOT peptide array binding signal intensity: ≤ 0
[63]
  SPOT peptide array binding signal intensity: 0.5
[64]
  SPOT peptide array binding signal intensity: 1750
[65]
  SPOT peptide array binding signal intensity: 1380
[66]
  SPOT peptide array binding signal intensity: 18.5
[67]
  SPOT peptide array binding signal intensity: ≤ 0
[68]
  SPOT peptide array binding signal intensity: 0.5
[69]
  SPOT peptide array binding signal intensity: ≤ 0
[70]
  SPOT peptide array binding signal intensity: ≤ 0
[71]
  SPOT peptide array binding signal intensity: 2.5
[72]
  SPOT peptide array binding signal intensity: 8
[73]
  SPOT peptide array binding signal intensity: ≤ 0
[74]
  SPOT peptide array binding signal intensity: 155
[1]
  SPOT peptide array binding signal intensity: 1.75
[2]
  SPOT peptide array binding signal intensity: ≤ 0
[3]
  SPOT peptide array binding signal intensity: 1
[4]
  SPOT peptide array binding signal intensity: 6.5
[5]
  SPOT peptide array binding signal intensity: 4
[6]
  SPOT peptide array binding signal intensity: 87.2
[7]
  SPOT peptide array binding signal intensity: ≤ 0
[8]
  SPOT peptide array binding signal intensity: ≤ 0
[9]
  SPOT peptide array binding signal intensity: 1880
[10]
  SPOT peptide array binding signal intensity: 18.5
[11]
  SPOT peptide array binding signal intensity: 10
[12]
  SPOT peptide array binding signal intensity: ≤ 0
[13]
  SPOT peptide array binding signal intensity: 10
[14]
  SPOT peptide array binding signal intensity: 13
